Assay outcomes as filed in PubChem.
Sampled rows, rich in hits. Any-hit rate of the full collection: about 2.1%.
NSD2 inh: NSD2 histone methyltransferase inhibitors, primary screen, biochemical, AlphaScreen, single concentration, set 2; NSD2 peptide methylation, 120 min; inhibition, % at 12.5 µM; 0.54% of 310,000 active; AID 743445, 2014; in the data active = inhibition above about 50%
INS-1E GSIS act: GLuc luminescence reporter in INS-1E cells, primary screen for activators of glucose-dependent secretion of insulin; INS-1E GLuc reporter insulin secretion, 2-3 h; activation, % at 16.6 µM; 0.61% of 370,000 active; AID 743287, 2014;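 active = lowest replicate activation of at least 40%, so every replicate reaches that level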;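 note: 0% = median of neutral control wells and 100% = median of IBMX positive control wells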
MLL AF4-AF9 inh: inhibitors of AF4 peptide binding to AF9, primary screen, biochemical, AlphaScreen, biotin-AF4 peptide, FLAG-AF9, single point; inhibition, % at 10 µM; 0.47% of 350,000 active; Protein AF-9 (Homo sapiens), P42568;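 active = every replicate reaching a set inhibition limit, whatever the replicate mean, cut at about 25% in these data; inconclusive = mean inhibition reaches that limit but some replicates miss it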;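 note: 0% = plate neutral control median and 100% = total signal loss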
Target sequence (P42568 whole entry, looked up): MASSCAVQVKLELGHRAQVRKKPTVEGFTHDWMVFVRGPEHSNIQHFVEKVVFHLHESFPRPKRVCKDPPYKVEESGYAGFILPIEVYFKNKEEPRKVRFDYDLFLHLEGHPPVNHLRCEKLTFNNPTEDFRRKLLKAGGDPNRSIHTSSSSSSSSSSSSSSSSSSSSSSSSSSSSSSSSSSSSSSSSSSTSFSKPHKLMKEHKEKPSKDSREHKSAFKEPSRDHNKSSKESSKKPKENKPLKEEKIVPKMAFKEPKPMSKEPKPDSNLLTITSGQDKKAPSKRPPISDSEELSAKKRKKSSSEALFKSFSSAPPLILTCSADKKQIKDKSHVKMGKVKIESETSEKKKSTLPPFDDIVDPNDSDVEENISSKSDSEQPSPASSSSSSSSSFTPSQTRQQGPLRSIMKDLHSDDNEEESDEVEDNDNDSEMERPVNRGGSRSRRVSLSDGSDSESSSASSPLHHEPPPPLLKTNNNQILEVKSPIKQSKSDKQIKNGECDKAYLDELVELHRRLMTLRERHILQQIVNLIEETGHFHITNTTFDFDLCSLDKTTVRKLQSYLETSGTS
PGC1a acetyl inh: inhibitors of PGC1a acetylation signal, primary screen, cell-based, U2OS, AlphaScreen, inhibitor mode. AlphaScreen anti-acetyl-lysine; with virally co-expressed GCN5 acetyltransferase. inhibition, % at 15.6 µM. 0.17% of 350,000 active;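 active = every replicate shows inhibition of at least 40%; inconclusive = mean inhibition at least 40% but some replicate below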;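 note: 0% = neutral control wells and 100% = positive control wells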
HIV Env fusion: inhibitors of HIV-1 Env-driven cell-cell fusion, primary screen, HeLa-JRFL effector, CEM21 target cells, luciferase | inhibition, % at 12.3 µM | 1.1% of 360,000 active;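 active = mean replicate inhibition score of at least 50 and every replicate individually at or above 50; inconclusive = only one of the two criteria met; inactive = mean below 50 and not all replicates reaching 50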;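 note: 0% = plate neutral controls and 100% = maraviroc near 300 nM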
* marks the source's active call; other numbers are inactive results; i = inactive; ? = inconclusive; / = not tested or not shown; [ ] = dose if it differs, or a comment.

SMILES	NSD2 inh	INS-1E GSIS act	MLL AF4-AF9 inh	PGC1a acetyl inh	HIV Env fusion
COC(=O)c1sc(NC(=O)c2cccc([N+](=O)[O-])c2)c(C(N)=O)c1C	0	78*	/	4	2
COc1ccc(NC(=O)N(C)C[C@H]2Oc3ccc(NC(=O)c4ccncc4)cc3C(=O)N([C@H](C)CO)C[C@@H]2C)cc1	/	10	-2	0	-20[16.7 µM]
O=[N+]([O-])c1ccc(NC(c2ccccc2)c2ccc3cccnc3c2O)cc1 (stereo not given)	-2	/	14	4	62*
C=C(C)CSc1nc2c(c(=O)[nH]c(=O)n2C)n1CCC(C)C	/	55*	8	-4	1
COc1cc(NC(=O)CSc2nnc3c(n2)[nH]c2ccc(S(=O)(=O)NC(C)C)cc23)cc(OC)c1OC	-1	-6	-14	-2	-16
CCCN(CCC)c1ncnc2nc[nH]c12	/	24	-7	37	62*
O=C(C[C@@H]1CC[C@H]2[C@@H](COC[C@H](O)CN2CC2CCCCC2)O1)NCC1CC1	/	6	-6	-7	/
CC(C)NC(=O)Nc1ccc2c(c1)CC(=O)N([C@H](C)CO)C[C@H](C)[C@H](CN(C)S(=O)(=O)c1ccccc1)O2	/	7	-1	0	65*[16.7 µM]
CCOC(=O)C1CCN(C(=O)c2ccccc2NS(=O)(=O)c2ccc(C)cc2)CC1	0	-9	-2	-5	8
COc1ccccc1NC(=O)N(C)C[C@@H]1OCc2ccccc2-c2c(n(C)c3ccccc23)C(=O)N([C@@H](C)CO)C[C@@H]1C	/	-15	0	-2	/
CCN(CC(=O)Nc1cc(Cl)ccc1C)C(=O)c1ccc(=O)n(Cc2ccccc2)n1	-1	-15	-4	/	110*
O=C(O)CCNc1ccc(Cl)cc1	1	7	-1	/	-18
CCOC(=O)c1cc(-c2ccc(/C=N\n3cnnc3)o2)ccc1Cl	/	/	/	0	/
Cc1cc(CNC(=O)C2CCC(=O)N(Cc3ccccc3F)C2)nn1C (stereo not given)	0	4	3	/	-10
CCOc1ccc(Nc2ncnc3c2cnn3-c2ccccc2)cc1	/	7	1	-19	2
O=[N+]([O-])c1cc(C(F)(F)F)cc([N+](=O)[O-])c1NCCNC(=S)Nc1ccc(Cl)c(Cl)c1	4	0	8	6	57*
COc1ccccc1/C=C/C=N/NC(=O)Cc1cccn1C	6	4	56*	/	/
Cc1ccc2nc(-c3ccc(SCC(=O)Nc4nc(C)cs4)nc3)[nH]c2c1	1	-14	/	/	i
COc1ccc(-c2c(C)n([O-])c3c([n+]2=O)CCCCC3)cc1	15	23	2	/	-2
Cc1ccccc1NC(=O)COC(=O)c1ccc(S(C)(=O)=O)c([N+](=O)[O-])c1	1	5	-1	/	18
C[C@@H]1CCCCO[C@@H](CN(C)CC2CCCCC2)[C@H](C)CN([C@H](C)CO)C(=O)c2cc(NC(=O)NC3CCCCC3)ccc2O1	/	21	/	-5	70*[16.7 µM]
COc1ccc(NC(=O)Nc2ccc3c(c2)C(=O)N([C@H](C)CO)C[C@@H](C)[C@H](CN(C)Cc2ccc4c(c2)OCO4)OCCCC[C@@H](C)O3)cc1	/	-30	27*	-3	20[16.7 µM]
Cc1nnn(-c2nonc2N)c1C(=O)N/N=C/c1cccc2ccccc12	/	86*	/	/	-33
C[C@]1(C(=O)NCCCNc2ncc(C(F)(F)F)cc2Cl)C=C[C@@H](Cc2ccccc2)N1C(=O)c1ccccc1	/	/	/	5	/
O=C(Nc1ccc(F)cc1)Nc1ccc(N2CCCC2)c(S(=O)(=O)Nc2ccccc2Cl)c1	-1	/	-1	/	22
SMILES	NSD2 inh	INS-1E GSIS act	MLL AF4-AF9 inh	PGC1a acetyl inh	HIV Env fusion
COc1ccc(CN(C)C[C@H]2Oc3ccc(NC(=O)Nc4ccc(C(F)(F)F)cc4)cc3CC(=O)N([C@@H](C)CO)C[C@@H]2C)cc1	/	-21	1	2	13[16.7 µM]
C[N+]1(C)CCC(=C2c3ccccc3CC(=O)c3sccc32)CC1	/	/	/	94*	64*
COCCN(C(=O)COC(=O)Cc1cccc(OC)c1)c1c(N)n(CC(C)C)c(=O)[nH]c1=O	-6	53*	-1	-1	3
COc1ccc(CCNC(N)=S)cc1OC	-3	53*	/	-2	/
Cc1nc(C(=O)N2CCOCC2)sc1C1(C)CC(c2ccccc2)=NO1 (stereo not given)	/	3	4	/	-26
CC(C)C[C@H]1CNC(=S)N1C[C@H]1CCCN1C[C@H](Cc1ccc(O)cc1)N1C[C@H](Cc2ccccc2)N(CC2CCCCC2)C1=S	/	9	1	-1	112*
O=C(CSc1nc2ccccc2c(=O)n1CC1CCCO1)NCc1ccccc1 (stereo not given)	-2	143*	-8	-5	7
CCCOc1ccc(C2C(=O)N(C3CCCCCC3)CC(=O)N2Cc2ccco2)cc1OC (stereo not given)	4	/	/	-20	58*
COc1ccc(S(=O)(=O)Nc2cccc(-c3ccc4nncn4n3)c2)cc1F	-1	42*	1	/	14
CCc1cc(-c2cnnn2CCc2c[nH]c3ccccc23)ccc1-c1cn(CC(C)C)nn1	/	-43	5	/	5
CCCCC[C@H]1CN(CCCC)C(=O)[C@@H]1CC(=O)NCc1ccc(OC)cc1	/	-35	-2	-8	36
C[C@H]1CN([C@@H](C)CO)S(=O)(=O)c2ccc(C#Cc3ccccc3)cc2O[C@@H]1CN(C)C(=O)CN(C)C	/	48*	10	-23	15[16.7 µM]
Cc1nc2ccccc2c(=O)n1NC(=O)c1c(O)c2c(n(CC(C)C)c1=O)CCCC2	2	/	/	13	11
COc1cc(NC(C)CCCNC(C)C)c2ncccc2c1OC (stereo not given)	111*	15	3	/	/
O=C(NCc1ccncc1)Nc1ccc(Cl)cc1Cl	-1	-7	/	-7	/
O=C(Nc1ccc(F)cc1)C1COc2ccccc2O1 (stereo not given)	-2	184*	0	-2	-17
Cc1ccc(SC(c2ccccc2)C(Cn2cncn2)C(=O)c2ccccc2)cc1 (stereo not given)	0	/	/	-5	/
CCSc1nc2c(c(=O)n(C)c(=O)n2C)n1Cc1ccc(Cl)cc1	-1	/	/	3	/
COC(Cn1c(-c2cccc(S(=O)(=O)N(C)C)c2)n[nH]c1=S)OC	-1	13	-5	1	-2
